Source: PubChem BioAssay (NCATS)
Inconclusive results are not listed. Values without a mark were called inactive. The source made the active and inactive calls. Calls come from the whole dose curve; as a rule, active = well fitted inhibition curve with a large enough effect; inconclusive = small, poorly fitted or top-dose-only effect; inactive = flat fitted curve, though single readings scatter.

Molecular target: Voltage-gated inwardly rectifying potassium channel KCNH2 (Homo sapiens) (UniProt Q12809)
Sequence (Q12809 whole entry, looked up): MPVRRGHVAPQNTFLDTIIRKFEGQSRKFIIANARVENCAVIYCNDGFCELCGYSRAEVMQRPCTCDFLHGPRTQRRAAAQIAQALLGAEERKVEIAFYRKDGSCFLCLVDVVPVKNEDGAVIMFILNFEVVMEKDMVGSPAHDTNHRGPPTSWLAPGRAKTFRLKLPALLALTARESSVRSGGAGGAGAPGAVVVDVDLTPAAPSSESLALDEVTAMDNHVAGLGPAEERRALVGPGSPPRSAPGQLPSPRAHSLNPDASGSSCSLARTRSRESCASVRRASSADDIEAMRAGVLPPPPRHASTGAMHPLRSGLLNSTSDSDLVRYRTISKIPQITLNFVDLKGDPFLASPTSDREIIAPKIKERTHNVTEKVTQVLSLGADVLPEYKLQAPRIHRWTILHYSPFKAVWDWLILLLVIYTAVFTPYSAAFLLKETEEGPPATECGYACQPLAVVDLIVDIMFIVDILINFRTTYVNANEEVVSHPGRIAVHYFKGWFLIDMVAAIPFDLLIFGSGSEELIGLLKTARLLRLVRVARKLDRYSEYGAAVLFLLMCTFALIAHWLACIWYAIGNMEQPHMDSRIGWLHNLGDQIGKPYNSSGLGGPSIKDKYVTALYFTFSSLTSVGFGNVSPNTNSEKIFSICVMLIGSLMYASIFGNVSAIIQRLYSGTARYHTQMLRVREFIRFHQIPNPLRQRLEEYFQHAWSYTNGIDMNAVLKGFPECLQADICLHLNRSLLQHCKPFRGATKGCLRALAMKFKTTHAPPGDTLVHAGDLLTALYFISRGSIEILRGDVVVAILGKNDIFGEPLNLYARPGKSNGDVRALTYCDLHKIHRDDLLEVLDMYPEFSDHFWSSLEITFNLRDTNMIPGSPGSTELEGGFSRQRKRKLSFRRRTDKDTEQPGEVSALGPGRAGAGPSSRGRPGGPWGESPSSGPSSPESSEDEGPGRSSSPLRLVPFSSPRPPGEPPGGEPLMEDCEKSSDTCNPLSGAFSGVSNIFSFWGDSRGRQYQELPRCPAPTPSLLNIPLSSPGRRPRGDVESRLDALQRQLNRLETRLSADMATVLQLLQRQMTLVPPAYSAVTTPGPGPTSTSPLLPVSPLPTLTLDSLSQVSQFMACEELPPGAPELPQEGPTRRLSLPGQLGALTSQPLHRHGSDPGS
Experiment: qHTS Assay for Small Molecule Inhibitors of the Human hERG Channel Activity (AID 588834);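 note: lower thallium flux fluorescence means stronger hERG block; nearly all actives have a fitted effect of over 50% in size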; for activity change, negative = inhibition: top concentration of the series differs between compounds
Details: U2OS BacMam hERG, FluxOR thallium flux fluorescence; series mostly up to 46.1 µM; activity change, negative = inhibition: at the top concentration
Outline: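 Thallium-flux (FluxOR) read-out on FDSS: fluorescence read 10 s before and 2 min after stimulation buffer. hERG-BacMam-transduced U2OS cells, compound exposure about 10 min. AC50 by standard Hill equation.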
% is set by controls: 0 for no effect and ±100 for the full control effect; potency is the fitted concentration of half-maximal effect.

| SMILES | Potency | activity change, negative = inhibition |
| --- | --- | --- |
| CN(Cc1ccc(C(C)(C)C)cc1)Cc1cccc2ccccc12 | 7.94 µM (active) | – |
| CC(=C(CCOC(=O)C(C)C)SSC(CCOC(=O)C(C)C)=C(C)N(C=O)Cc1cnc(C)nc1N)N(C=O)Cc1cnc(C)nc1N | – | -37% |
| CC(=O)NO | – | 8.37% |
| NC(=S)N/N=C/c1cccnc1 | – | 7.02% |
| NC(=O)n1c(O)c(C(=O)c2cccs2)c2cc(Cl)ccc21 | – | 13.7% |
| CCOC(=O)[C@H](CCc1ccccc1)N[C@@H](C)C(=O)N1[C@H](C(=O)O)C[C@@H]2CCC[C@@H]21 | – | 13.3% |
| Cc1cc(C)cc(OCC2CNC(=O)O2)c1 (configuration not stated) | – | 16.6% |
| O=C(N/N=C/c1ccc([N+](=O)[O-])o1)c1ccc(O)cc1 | – | -28.6% [at 20.6 µM] |
| COc1cc(C(=O)N2CCCCCCC2)cc(OC)c1OC | – | 7.95% |
| CCN1/C(=C/C=C/c2sc3ccccc3[n+]2CC)Sc2ccccc21 | 1.41 µM (active) | – |
| C[C@@H](O)[C@H]1C(=O)N2C(C(=O)O)=C(S[C@@H]3CN[C@H](CNS(N)(=O)=O)C3)[C@H](C)[C@H]12 | – | -7.82% |
| COc1ccc(-c2cc(C(F)F)nn2-c2ccc(S(N)(=O)=O)cc2)cc1F | – | 0.278% |
| CC(=O)OCC(=O)[C@H]1CC[C@H]2[C@@H]3CCC4=CC(=O)CC[C@]4(C)[C@H]3CC[C@]12C | – | -10% |
| CCO[C@@H]1O[C@H](C(COCc2ccccc2)OCc2ccccc2)[C@H](OCc2ccccc2)[C@H]1O (some centres not stated) | – | -35.7% [at 20.6 µM] |
| CC(=O)Nc1ccc(S(=O)(=O)Nc2ccc([N+](=O)[O-])cc2)cc1 | – | -9.59% |
| Cc1ccccc1OCC(O)CO (configuration not stated) | – | 16.6% |
| CC(=O)NCCCCCC(=O)O | – | 4.21% |
| COc1ccc(CCN(C)CCCN2CCc3cc(OC)c(OC)cc3CC2=O)cc1OC | 7.94 µM (active) | – |
| OCc1ccccn1 | – | 19.5% |

| SMILES | Potency | activity change, negative = inhibition |
| --- | --- | --- |
| Nc1ccc(C(=O)NCC(=O)O)cc1 | – | 0.245% [at 20.6 µM] |
| COP(=O)(OC)OC(c1ccc(Cl)cc1)P(=O)(OC)OC (configuration not stated) | – | -0.101% |
| CC(C)(C)NCC(O)COc1cccc2c1C[C@H](O)[C@H](O)C2 (some centres not stated) | – | 6.16% [at 20.6 µM] |
| O=C(Oc1cccc2cccnc12)c1ccccc1 | – | 16.6% |
| O=S(=O)(O)c1ccc(O)cc1 | – | 3.88% |
| CCN(CC)CCOC(=O)C(Cc1cccc2ccccc12)CC1CCCO1 (configuration not stated) | 7.94 µM (active) | – |
| NS(=O)(=O)c1ccc(Cl)c(S(N)(=O)=O)c1 | – | 8.84% |
| CC(C)CCCC(C)N (configuration not stated) | – | 13.2% |
| CC(C)(C)NC[C@H](O)COc1cccc2c1CCCC2=O | – | 6.09% [at 20.6 µM] |
| Nc1ccc(S(=O)(=O)NCc2ccccc2)cc1 | – | 33.4% |
| OC(C#CCN1CCCC1)(c1ccccc1)c1ccccc1 | 22.4 µM (active) | – |
| CCc1oc2ccccc2c1C(=O)c1cc(I)c(O)c(I)c1 | – | -20.2% |
| Cc1ncc(CO)c(C=O)c1O | – | 9.29% |
| Nc1ccc(S(=O)(=O)Nc2cnc3ccccc3n2)cc1 | – | -1.4% |
| CO[C@H]1C=CO[C@@]2(C)Oc3c(C)c(O)c4c(O)c(c(/C=N/N5CCN(C)CC5)c(O)c4c3C2=O)NC(=O)/C(C)=C\C=C[C@H](C)[C@H](O)[C@@H](C)[C@@H](O)[C@@H](C)[C@H](OC(C)=O)[C@@H]1C | – | 26.6% |
| COc1cc(NS(=O)(=O)c2ccc(N)cc2)ncn1 | – | -22.6% [at 20.6 µM] |
| CC(C)Nc1cccnc1N1CCN(C(=O)c2cc3cc(NS(C)(=O)=O)ccc3[nH]2)CC1 | 8.91 µM (active) | – |
| O=S(c1cc(Cl)cc(Cl)c1O)c1cc(Cl)cc(Cl)c1O | – | 4.33% |
